From PubChem BioAssay (NCI)
About 83,000 compounds went through this panel and 20% of them were active in at least one assay; those are over-represented in the sample as a whole.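 Compound tested at a single concentration for 48 hours in 96-well plates; a percent growth value below 10 was scored as active.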 Unmarked numbers belong to inactive results. Activity calls are given as the source filed them.

System: HL-60(TB) leukemia
Assay: NCI-60 one-dose screen, 48 h (100 = growth as untreated, 0 = no growth, -100 = all killed)
Settings: 10 µM unless noted

Q: With `O=C1c2cc3c(cc2-c2c1c1ccc(F)cc1c(=O)n2C[C@H](O)[C@H](O)[C@H](O)CO)OCO3` as the molecule, how does the growth read?
A: Its growth is -14.8% (active).

Q: For `N#Cc1nc(-c2ccc(F)cc2)oc1S(=O)(=O)N1CCOCC1`, which growth is on record?
A: The growth was 16%.

Q: How did the growth turn out when `O=C(CSC(=S)N1CCCCC1)Nc1ccccc1` was run?
A: Its growth is 100%.

Q: How did the growth turn out when `CN(C)S(=O)(=O)c1cccc(-c2nc3sc4c(c3c(=O)[nH]2)CCCC4)c1` was run?
A: The growth was 22.3%.

Q: `COc1cc(C(=O)n2nc(N)c3c(C)cc(C)nc32)cc(OC)c1OC` was tested. Which growth did it give?
A: Its growth is 21.6%.

Q: With `CN(C)CCn1c(=O)c2ccccc2n2nc3ccccc3c12` as the molecule, how does the growth read?
A: The growth was 70.3%.

Q: `O=C1/C(=C/c2ccc([N+](=O)[O-])s2)Oc2ccc(Cl)cc21` was tested. Which growth did it give?
A: The growth was -20.6% (active).

Q: For `CC1(C)NC(=O)c2[nH]c3c(Cl)c(Cl)ccc3c2C1C#N` (centres undefined), which growth is on record?
A: Its growth is 65.4%.

Q: `CN1C(=O)CCC(N2C(=O)c3cccc(NCCOCCOCCNC(=O)c4cc5c(o4)C(=O)c4ccccc4C5=O)c3C2=O)C1=O` (centres undefined) was tested. Which growth did it give?
A: Its growth is 0.337% (active).

Q: How did the growth turn out when `COc1ccccc1NC(=O)n1c(=O)cc(C)c2ccc(O)cc21` was run?
A: Its growth is 105%.

Q: `COc1cccc(CCC(=O)c2cc3c(N)c(C(=O)Nc4ccccc4)sc3nc2C)c1` was tested. Which growth did it give?
A: The growth was 6.59% (active).

Q: `O=C1NCCN1/N=C/c1c(Cl)n(Cc2ccc(Cl)cc2)c2ccccc12` was tested. Which growth did it give?
A: Its growth is 74.4%.

Q: Which growth does the source give for `CCCCn1c(-c2ccc(O)cc2)cn2c3c(=O)[nH]c(=O)n(C)c3nc12` here?
A: Its growth is 48.9%.

Q: How did the growth turn out when `COc1cc(C(=O)N2CCN(c3ccccc3OC)CC2)c(N)cc1OCCCN1CCN(c2ccccc2OC)CC1` was run?
A: Its growth is 85.3%.
